Results from PubChem BioAssay AID1032 (The Scripps Research Institute Molecular Screening Center, 2008).
The campaign covered roughly 200,000 compounds. About 670 (0.34%) were called active. This is one part of a sample in which actives are shown more often than they occur. Rule as the data show it: active = activation above about 22%; inactive = the rest.

biological target: Peroxisome proliferator-activated receptor gamma (Homo sapiens) (UniProt P37231); assay: agonists of PPARg-SRC-2 recruitment, primary screen, biochemical, HTS (AID 1032); conditions: PPARgamma LBD-SRC-2 recruitment, at 8 µM, active compounds read high;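 also: 0% = vehicle and 100% = reference agonist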
Sequence (P37231 whole entry, looked up, the tested form may be a part): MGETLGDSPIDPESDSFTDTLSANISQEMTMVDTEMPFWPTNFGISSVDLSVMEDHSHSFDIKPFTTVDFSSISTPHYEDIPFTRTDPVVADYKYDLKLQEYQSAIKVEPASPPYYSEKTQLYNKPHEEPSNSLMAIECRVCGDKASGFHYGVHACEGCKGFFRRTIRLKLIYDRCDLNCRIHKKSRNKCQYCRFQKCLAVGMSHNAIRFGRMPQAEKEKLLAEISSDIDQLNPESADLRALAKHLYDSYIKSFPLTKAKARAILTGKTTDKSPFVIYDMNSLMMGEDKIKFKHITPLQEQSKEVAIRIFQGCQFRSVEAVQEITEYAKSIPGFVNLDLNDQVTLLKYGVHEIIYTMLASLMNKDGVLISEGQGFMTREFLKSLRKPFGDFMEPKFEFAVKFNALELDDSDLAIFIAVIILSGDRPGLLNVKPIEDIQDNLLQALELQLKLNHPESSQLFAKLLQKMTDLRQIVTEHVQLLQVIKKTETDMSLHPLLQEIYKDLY

activation, active:
COc1ccc(/C(O)=C2/C(=O)C(=O)N(c3nc(C)c(C)s3)C2c2ccco2)cc1 (centres undefined) 22.7%
CCN(/N=C/c1ccc(N(C)C)cc1)c1nc2ccccc2[nH]1 23%
Cc1ccc(-c2cc(C(=O)NCc3cn(C)nc3C)c3cc(Br)ccc3n2)cc1 37%
N#Cc1ccc(-c2ccc(Cl)cc2)nc1Oc1ccc(F)cc1 322%

activation, inactive:
Cc1cccc(OCc2ccc(C(=O)Nc3ccc(F)cc3)cc2)c1 -0.72%
Cc1scc(C(=O)NNC(=S)NCc2ccccc2)c1C -7.7%
Cc1ccc2nc(-c3cccc(Br)c3)cc(C(=O)Nn3cnnc3)c2c1 -0.43%
CC(C(=O)N=Nc1c(O)n(C)c2ccc(Br)cc12)n1cnc2ccccc2c1=O (centres undefined) 2.86%
O=C(Nc1ccc(Cl)cc1)C1c2cccc[n+]2CC(=O)N1Cc1ccc2c(c1)OCO2 (centres undefined) -2.95%
Cc1cccc2cc(CN(Cc3cccs3)C(c3nnnn3C3CCCC3)C(C)C)c(=O)[nH]c12 (centres undefined) 2.09%
Cc1ccccc1Cn1nc(C)c(NC(=O)C(F)(F)F)c1C -0.15%
O=C(C1CCCO1)N1CCN(C(=S)Nc2cccc(Cl)c2)CC1 (centres undefined) -4.23%
CSc1nc(N)c(C#N)c(-c2ccccc2Cl)c1C#N -6.37%
CN(C)CCOc1ccc(Cl)cc1C(C)(C)C 3.96%
COCCN(C(=O)CCC(=O)Nc1nccs1)C(C(=O)NC(C)(C)C)c1ccc(Cl)cc1 (centres undefined) 5.4%
Cc1c(-c2ccccc2)nc(N)c(C#N)c1-c1cccs1 6.63%
CN1CCN(C(c2cc3cc4c(cc3[nH]c2=O)OCCO4)c2nnnn2C2CCCC2)CC1 (centres undefined) 4.65%
CC(=O)Nc1ccc(Nc2c([N+](=O)[O-])cc(S(C)(=O)=O)cc2[N+](=O)[O-])cc1 6.76%
CN1CCN(S(=O)(=O)c2ccc(NC(=S)NC(=O)C3CC3)cc2)CC1 5.04%
Cc1c(Cc2ccccc2)c(=O)oc2cc(OCC(N)=O)ccc12 4.43%
C=C(C)C1CC=C(C)/C(=N/NC(=O)CCCNc2cccc(C)c2)C1 (centres undefined) 3.8%
CCc1cccc(OC2OC(CO)C(O)C(O)C2NC(C)=O)c1 (centres undefined) 9.45%
CC1=NNC(=O)C1CCC(=O)N/N=C\c1ccc(Cl)c(Cl)c1 (centres undefined) 6.93%
N#Cc1ccc(-c2ccc(F)cc2)nc1Sc1ccccc1 3.38%
